# Results published in the supplement of paper PMC3334620.
# In all, about 33,000 sequences were measured (“E-score (-0.5 to 0.5)”: median about -8e-05, highest 2% from about 0.23 on). This excerpt belongs to a sample that is enriched for the highest values.
# Target: T1, Nrg2 (UniProt P38082)
# T1 sequence: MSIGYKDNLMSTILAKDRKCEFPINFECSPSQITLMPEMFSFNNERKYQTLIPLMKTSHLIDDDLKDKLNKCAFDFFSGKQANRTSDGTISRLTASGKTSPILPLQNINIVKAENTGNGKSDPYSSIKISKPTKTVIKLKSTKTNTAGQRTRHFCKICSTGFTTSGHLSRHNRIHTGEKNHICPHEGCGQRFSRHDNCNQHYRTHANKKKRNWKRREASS
# Assay: PBM E-score (8-mer binding enrichment) (E-score (-0.5 to 0.5)); higher = stronger / more preferred TF binding
# Details: protein concentration: 100 nM; construct: GST-full length
# Summary of the method: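 Each ungapped eight-base word and its reverse complement, pooled, received an E-score from the Universal PBM Analysis Suite. Underlying scans, normalised with masliner, recorded fluorescent anti-GST bound to GST-tagged yeast transcription factors. These were applied at about 100-200 nM to universal all-10-mer Agilent arrays double-stranded by primer extension.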
row,Sequence,PBM E-score
1,AAACCCAC,0.218
2,ATACCCTA,0.119
3,ATAGTCGA,0.264
4,CTACTATA,0.143
5,CCTGATAG,-0.153
6,AGATTCGA,0.0269
7,AATCCTCC,-0.123
8,ATACTGTG,-0.0451
9,ACAGGGTA,0.349
10,GCTGAAAC,-0.139
11,GGCCAACC,0.0203
12,GACTCTCA,-0.0326
13,GTCAGCAC,-0.0154
14,CTAAGAGA,-0.0214
15,AGGCCACA,-0.149
16,ACTAGCTA,0.0559
17,CAATTATC,0.289
18,CAATTTAC,0.12
19,GGACAAGA,0.159
20,GTAAGACA,-0.0374
21,GAGGGTCA,-0.227
22,GGAATAAC,0.132

row,Sequence,PBM E-score
1,ATCCCTGA,0.256
2,ATTAGTGA,0.114
3,CCGGGCAC,-0.16
4,GCAACAGA,0.0125
5,ACTTTAAG,0.243
6,AAGAGGTA,0.0504
7,TATAGACA,0.0604
8,ACTTGAGC,-0.295
9,AAGCTACT,0.0546
10,CTATAGGA,-0.0776
11,GTGGAATA,-0.013
12,GGCGACAA,-0.0104
13,CAACAAAC,0.0713
14,AGGGTCGC,0.243
15,TTATATAA,0.192
16,TATATCGA,0.278
17,TCACTGCA,0.167
18,ATCCTGAA,0.125
19,TAACTAGA,0.256
20,ACTGAACC,-0.111
21,AACCCCTG,0.055
22,ATTATCGA,-0.00721

row,Sequence,PBM E-score
1,AACCCTTG,0.194
2,GGGGACCA,0.0565
3,ATATATGG,0.23
4,GTGTATTA,0.233
5,AAATCGCC,0.00869
6,CTCCTGTA,-0.111
7,AAATATTC,0.127
8,CGGTCGAC,-0.0395
9,GAATAACA,0.265
10,AGTGATCA,0.063
11,CAGTTGCC,-0.092
12,AAATCCAT,0.266
13,AATTCAGT,-0.0207
14,AACAAAGT,0.26
15,AGGGTTTA,0.235
16,CATGAATC,0.115
17,AGTTTGCA,-0.0668
18,CGTTCCGC,-0.00432
19,TTAACAAA,0.094
20,AGCCAGCG,-0.0673
21,AAGTTGGA,0.134
22,TCGTGAGA,-0.0385

row,Sequence,PBM E-score
1,AATATTCA,0.144
2,GCGGTCCA,-0.159
3,TGACGGAA,-0.00402
4,ACAGAGGA,0.00257
5,AGACGTCA,-0.0442
6,TATATATA,0.269
7,AAGATCCC,0.132
8,AGAGCTAC,0.00658
9,ACCTGAGC,0.0385
10,CAACCGCA,0.0352
11,AAACCCTG,0.318
12,AACTTTGG,-0.0393
13,ATATATTG,-0.0404
14,AATGAGGG,-0.00097
15,GGCAATTA,0.103
16,AATTCGCC,0.167
17,ACGTGGCT,-0.0848
18,AATTGCAA,0.0259
19,GAGAGAAC,-0.0345
20,ATATGGAG,0.147
21,ACCCAGGG,0.0967
22,GGTAGACC,-0.00427

row,Sequence,PBM E-score
1,CGCTACTA,0.234
2,ACGAAGAC,-0.135
3,GATACTAC,0.13
4,ATGATCTA,0.236
5,CAGATATG,0.159
6,AGCATAGA,-0.0952
7,AGGTACTA,0.0762
8,GGTCCAGA,0.125
9,CCTACGCA,-0.133
10,CCTTTCCG,-0.116
11,AGTAAGGC,-0.036
12,ATACAAAA,0.218
13,GCCCCTTA,0.114
14,GAATATTA,0.232
15,CTAATTGC,0.0943
16,AACTAAGT,0.168
17,GGGTCCAC,0.301
18,AATTGCTG,0.257
19,AACGTAGG,-0.148
20,ATTCGTCC,0.27
21,AGTATGAC,0.0675
22,CGGGTGCA,-0.0669
